Laboratory results as given in PubChem BioAssay (Tox21).
Where “and” joins values, the source holds several entries; their conditions need not be identical. Equal entries are not always repeated. Records with an inconclusive call do not appear. Calls of active or inactive are those of the source. Unless noted, the call rests on the fitted dose curve; in most records, active means well fitted curve in the direction sought with a large enough effect in the repeat runs; inconclusive means weak or mixed curves; inactive means no such curve, though single readings can be large; an effect the other way counts as inactive or inconclusive.

Tests used:
[1] = qHTS assay to identify small molecule agonists of the hypoxia (HIF-1) signaling pathway - cell viability counter screen (AID 1224844; calls by dose curve; further: nearly all actives have a fitted effect of over 50% in size)
Outline: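 Multiplexed with the HRE beta-lactamase assay, this viability read used CellTiter-Glo luminescence (30 min, RT) on HRE-bla ME-180 cells treated 17 hrs with compounds in 0.5% dialyzed FBS medium.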

[2] = qHTS assay to identify small molecule agonists of H2AX (AID 1224845; active means well fitted activation curve with a large enough effect in the signal ratio in the repeat runs, not every such curve was filed as active; the % refers to the signal ratio)
Outline: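 Wild-type CHO-K1 cells, plated overnight, exposed 3hr at 37C to 15 concentrations (0.76% DMSO final). Lysed, then HTRF anti-pH2AX (S139) cryptate and anti-H2AX-d2 antibodies, 24 hr room temperature; 665/620 nm emission read.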

[3] = qHTS assay to identify small molecule agonists of the hypoxia (HIF-1) signaling pathway (AID 1224846; active means well fitted activation curve with a large enough effect in the signal ratio in the repeat runs, not every such curve was filed as active; the % refers to the signal ratio)
Outline: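 Hypoxia-pathway activation was scored as increased beta-lactamase from an HRE-controlled reporter in ME-180 cells; plated at 2,000 cells per well with 0.5% dialyzed FBS, they were exposed 17 hrs to compounds and then given CCF4-AM.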

[4] = qHTS assay to identify small molecule agonists of H2AX - cell viability counter screen (AID 1224847; calls by dose curve; further: top concentration of the series differs between compounds; nearly all actives have a fitted effect of over 30% in size)
Outline: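 Cytotoxicity counter screen in wild-type CHO-K1 cells: a 3 hr compound treatment at 37C across 15 concentrations, followed by CellTiter-Glo luminescence to gauge viable cells.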

[5] = qHTS RealTime-Glo MT Cell Viability Assay in HepG2 cells - 24 hour (AID 1224867); further: nearly all actives have a fitted effect of over 50% in size
Outline: (§1)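 Compound treatment began 5 h after plating HepG2 cells (600/well) with NanoLuc luciferase and prosubstrate. Plates stayed at 37 C for 40 h; luminescence was captured at six time points, 0 h through 40 h.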

[6] = qHTS RealTime-Glo MT Cell Viability Assay in HEK293 cells - 32 hour (AID 1224868); further: nearly all actives have a fitted effect of over 50% in size; further: potency means the concentration at half of the fitted maximal effect
Outline: (§2)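 Quantitative high-throughput screen of the Tox21 10K library in HEK293: cells and RealTime-Glo reagents plated together, compound added at 5 h, luminescence monitored through 40 h at 37 C.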

[7] = A CellTox Green Cytotoxicity Assay to monitor cytotoxicity in HEK293 cells - 0 hour (AID 1224869); further: nearly all actives have a fitted effect of over 50% in size
Outline: (§3)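 Seeding of HEK293 cells together with cytotoxicity dye preceded a 5 h incubation at 37 C/5% CO2. Test compounds in DMSO were then added and fluorescence monitored across 40 h.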

[8] = qHTS RealTime-Glo MT Cell Viability Assay in HepG2 cells - 40 hour (AID 1224870); further: nearly all actives have a fitted effect of over 50% in size
Outline: (§4)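 HepG2 cells (600/well) mixed with RealTime-Glo MT reagent, settled 5 h at 37 C/5% CO2 before compound addition. Nonlytic NanoLuc luminescence from viable-cell prosubstrate reduction read repeatedly during 40 h treatment at 37 C.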

[9] = A CellTox Green Cytotoxicity Assay to monitor cytotoxicity in HEK293 cells - 40 hour (AID 1224871); further: nearly all actives have a fitted effect of over 45% in size
Outline: as §3

[10] = qHTS RealTime-Glo MT Cell Viability Assay in HEK293 cells - 16 hour (AID 1224872); further: nearly all actives have a fitted effect of over 50% in size; further: potency means the concentration at half of the fitted maximal effect; on activity change, negative = cytotoxicity: top concentration of the series differs between compounds
Outline: as §2

[11] = qHTS RealTime-Glo MT Cell Viability Assay in HepG2 cells - 8 hour (AID 1224873); further: nearly all actives have a fitted effect of over 55% in size
Outline: as §4

[12] = qHTS RealTime-Glo MT Cell Viability Assay in HEK293 cells - 40 hour (AID 1224874); conditions: RealTime-Glo luminescence; max response: active compounds read low; further: nearly all actives have a fitted effect of over 50% in size; further: potency means the concentration at half of the fitted maximal effect
Outline: (§5)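 Tox21 screen in HEK293 using RealTime-Glo MT chemistry, with cells and reagent co-dispensed. Luminescence proportional to viable cell number was captured at intervals during 40 h compound exposure at 37 C.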

[13] = A CellTox Green Cytotoxicity Assay to monitor cytotoxicity in HEK293 cells - 24 hour (AID 1224875); further: series mostly up to about 77 µM; nearly all actives have a fitted effect of over 45% in size
Outline: as §3

[14] = A CellTox Green Cytotoxicity Assay to monitor cytotoxicity in HepG2 cells - 16 hour (AID 1224876); further: nearly all actives have a fitted effect of over 45% in size
Outline: (§6)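 Nonlytic assay: viable cells exclude the dye, so fluorescence scales with cell death. HepG2 at 600 cells/well, compounds added after 5 h, signal read across 40 h.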

[15] = qHTS RealTime-Glo MT Cell Viability Assay in HepG2 cells - 32 hour (AID 1224877); further: nearly all actives have a fitted effect of over 55% in size
Outline: as §1

[16] = A CellTox Green Cytotoxicity Assay to monitor cytotoxicity in HepG2 cells - 24 hour (AID 1224878); further: nearly all actives have a fitted effect of over 45% in size
Outline: as §6

[17] = A CellTox Green Cytotoxicity Assay to monitor cytotoxicity in HepG2 cells - 40 hour (AID 1224879); further: nearly all actives have a fitted effect of over 40% in size
Outline: as §6

[18] = qHTS RealTime-Glo MT Cell Viability Assay in HEK293 cells - 0 hour (AID 1224880)
Outline: as §5
On the % scale 0 is the no-effect control and ±100 the full control effect.

Oc1ccc(Cc2ccccc2O)cc1
active: Potency [6] 19.7 µM | Potency [10] 15.5 µM | Potency [12] 14 µM and 17.4 µM
inactive: Potency [1] | Potency [2] | outcome [3] | Potency [4] | Potency [5] | Potency [7] | Potency [8] | Potency [9] | Potency [11] | Potency [13] | Potency [14] | Potency [15] | Potency [16] | Potency [17] | Potency [18]

Cc1cccc(C)c1[N+](=O)[O-]
inactive: Potency [1] | Potency [2] | outcome [3] | Potency [4] | Potency [5] | Potency [6] | Potency [7] | Potency [8] | Potency [9] | Potency [10] | Potency [11] | max response [12] -0.329% | Potency [13] | Potency [14] | Potency [15] | Potency [16] | Potency [17] | Potency [18]

Cc1ccc(Cl)cc1
inactive: Potency [1] | Potency [2] | outcome [3] | Potency [4] | Potency [5] | Potency [6] | Potency [7] | Potency [8] | Potency [9] | Potency [10] | Potency [11] | max response [12] 3.18% and 19.9% | Potency [13] | Potency [14] | Potency [15] | Potency [16] | Potency [17] | Potency [18]

CC(=O)CC(=O)N(C)C
inactive: Potency [1] | Potency [2] | outcome [3] | Potency [4] | Potency [5] | Potency [6] | Potency [7] | Potency [8] | Potency [9] | Potency [10] | Potency [11] | max response [12] 0.701% and 6.53% | Potency [13] | Potency [14] | Potency [15] | Potency [16] | Potency [17] | Potency [18]

O=C1CCCCCCCCCCC1
inactive: Potency [1] | Potency [2] | outcome [3] | Potency [4] | Potency [5] | Potency [6] | Potency [7] | Potency [8] | Potency [9] | Potency [10] | Potency [11] | max response [12] -9.58% and -0.296% | Potency [13] | Potency [14] | Potency [15] | Potency [16] | Potency [17] | Potency [18]

CCOC(=O)c1ccc(O)cc1
inactive: Potency [1] | Potency [2] | outcome [3] | Potency [4] | Potency [5] | Potency [6] | Potency [7] | Potency [8] | Potency [9] | Potency [10] | Potency [11] | max response [12] -23.5% and -3.47% | Potency [13] | Potency [14] | Potency [15] | Potency [16] | Potency [17] | Potency [18]

OCC(CO)(CO)CO
inactive: Potency [1] | Potency [2] | outcome [3] | Potency [4] | Potency [5] | Potency [6] | Potency [7] | Potency [8] | Potency [9] | Potency [10] | Potency [11] | max response [12] 2.43% and 2.9% | Potency [13] | Potency [14] | Potency [15] | Potency [16] | Potency [17] | Potency [18]

OC1CCCCC1
inactive: Potency [1] | Potency [2] | outcome [3] | Potency [4] | Potency [5] | Potency [6] | Potency [7] | Potency [8] | Potency [9] | Potency [10] | Potency [11] | max response [12] 6.11% and 1.84% | Potency [13] | Potency [14] | Potency [15] | Potency [16] | Potency [17] | Potency [18]

CCCCCCCCO
inactive: Potency [1] | Potency [2] | outcome [3] | Potency [4] | Potency [5] | Potency [6] | Potency [7] | Potency [8] | Potency [9] | Potency [10] | Potency [11] | max response [12] 2.5% and 9.18% | Potency [13] | Potency [14] | Potency [15] | Potency [16] | Potency [17] | Potency [18]

Cc1ccc(C(C)C)cc1
inactive: Potency [1] | Potency [2] | outcome [3] | Potency [4] | Potency [5] | Potency [6] | Potency [7] | Potency [8] | Potency [9] | Potency [10] | Potency [11] | max response [12] 2.75% and 28.4% | Potency [13] | Potency [14] | Potency [15] | Potency [16] | Potency [17] | Potency [18]

CCCCCCCCC(=O)O
inactive: Potency [1] | Potency [2] | outcome [3] | Potency [4] | Potency [5] | Potency [6] | Potency [7] | Potency [8] | Potency [9] | Potency [10] | Potency [11] | max response [12] 1.64% and 2.96% | Potency [13] | Potency [14] | Potency [15] | Potency [16] | Potency [17] | Potency [18]

CCCCCCCCCCCC(=O)N(C)CC(=O)O
inactive: activity change, negative = cytotoxicity [1] 0.126% [at 6.97 µM] | Potency [2] | outcome [3] | Potency [4] | Potency [5] | Potency [6] | Potency [7] | Potency [8] | cytotoxicity increase [9] 3.46% [at 6.97 µM] | Potency [10] | Potency [11] | max response [12] 1.1% and -15.4% | Potency [13] | Potency [14] | Potency [15] | Potency [16] | cytotoxicity increase [17] 1.38% [at 6.97 µM] | Potency [18]

O=C1O[C@H]([C@H](O)CO)C(O)=C1O
inactive: Potency [1] | Potency [2] | outcome [3] | Potency [4] | Potency [5] | Potency [6] | Potency [7] | Potency [8] | Potency [9] | Potency [10] | Potency [11] | max response [12] 0.913% and 0.152% | Potency [13] | Potency [14] | Potency [15] | Potency [16] | Potency [17] | Potency [18]

C=CC(=O)NCOCCCC
inactive: Potency [1] | Potency [2] | outcome [3] | Potency [4] | Potency [5] | Potency [6] | Potency [7] | Potency [8] | Potency [9] | Potency [10] | Potency [11] | max response [12] 1.11% and 4.5% | Potency [13] | Potency [14] | Potency [15] | Potency [16] | Potency [17] | Potency [18]
